Results as given in PubChem BioAssay (Tox21).
Active and inactive are the calls of the source. The call rests on the fitted dose curve.

Each molecule was assayed against Muscarinic acetylcholine receptor M1 (Homo sapiens) (UniProt P11229) (assay: Cholinergic receptor muscarinic 1 (CHRM1) small molecule agonists, cell-based qHTS assay (AID 1963589; further: nearly all actives have a fitted effect of over 35% in size)). Conditions: CHRM1-CHO cells, agonist mode, calcium flux fluorescence; series mostly up to 76.8 µM; activation: at the top concentration.
Text: National Center for Advancing Translational Sciences [NCATS]
Division of Preclinical Innovation [DPI]
U.S. Environmental Protection Agency [EPA]
National Institutes of Environmental Health Sciences [NIEHS]
National Toxicology Program [NTP]
U.S. Food and Drug Administration [FDA]
The CHRM1 is a muscarinic receptor. This receptor plays a crucial role in learning and memory processes and has long been identified as a promising therapeutic target for the improvement of cognitive decline in Alzheimer's disease (AD). The CHRM1-CHO cell line stably expressing human muscarinic acetylcholine receptor M1 (CHRM1) can be used for screening agonists and antagonists of interactions between CHRM1 and its ligands. The CHRM1-CHO Calcium Flux Assay is a homogeneous fluorescence-based assay for detecting the intracellular calcium level using FDSS kinetic plate reader system.
CHRM1-CHO cells were dispensed at 1000 cells/3uL/well in 1536-well black-clear bottom plates using a Multidrop Dispenser. After the assay plates were incubated at a 37 C/5% CO2 incubator for 18 h, 3 uL of Dye Loading Buffer was transferred to the assay plate by a Flying Reagent Dispenser. The assay plates were incubated at 37 C for 1h. For agonist mode, 23 nL of compounds dissolved in DMSO, positive controls or DMSO only was transferred to the assay plate by a pin tool. […] Each test compound was measured at 15 concentrations in three independent runs.
On the % scale 0 is the no-effect control and ±100 the full control effect.

Chain of Muscarinic acetylcholine receptor M1 (Homo sapiens) (P11229 whole entry, looked up): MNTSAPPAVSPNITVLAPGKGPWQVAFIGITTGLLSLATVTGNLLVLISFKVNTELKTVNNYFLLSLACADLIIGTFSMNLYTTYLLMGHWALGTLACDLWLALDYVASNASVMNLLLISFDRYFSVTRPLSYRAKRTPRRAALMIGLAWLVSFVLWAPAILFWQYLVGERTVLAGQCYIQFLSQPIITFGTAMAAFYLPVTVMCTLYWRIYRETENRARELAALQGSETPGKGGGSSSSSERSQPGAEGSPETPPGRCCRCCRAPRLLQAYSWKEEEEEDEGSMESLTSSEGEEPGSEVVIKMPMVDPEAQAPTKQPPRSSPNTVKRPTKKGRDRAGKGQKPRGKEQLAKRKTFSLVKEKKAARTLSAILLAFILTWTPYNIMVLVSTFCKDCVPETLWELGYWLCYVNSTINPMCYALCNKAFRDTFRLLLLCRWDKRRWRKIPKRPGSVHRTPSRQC

SMILES | activation
COc1ccc(C(=O)N2CCN(CC(=O)N3CCOCC3)CC2)cc1 | -0.109% [at 35.3 µM] (inactive)
CCC(C(=O)O)c1ccc(N2Cc3ccccc3C2=O)cc1 (stereo not given) | 13% [at 35.3 µM] (inactive)
CN(C)C(=O)CNC(=O)Cc1ccccc1 | -7.14% [at 35.3 µM] (inactive)
C/C=C/C(=O)Oc1c(CCCCCC(C)C)cc([N+](=O)[O-])cc1[N+](=O)[O-] | 8.73% (inactive)
CCC(=O)O[C@]1(C(=O)COC)[C@@H](C)C[C@H]2[C@@H]3CCC4=CC(=O)C=C[C@]4(C)C3(F)[C@@H](O)C[C@@]21C (stereo not given in full) | 4.84% [at 35.3 µM] (inactive)
Nc1cc(C(=O)O)ccc1Cl | 0.0321% (inactive)
CCCCCCCCCCCC[N+](C)(C)CCCCCCCCCCCC | -0.0268% (inactive)
CCOC(=O)Cn1cccc1-c1nc(-c2ccc(OC)cc2)c(-c2ccc(OC)cc2)s1 | 1.85% [at 35.3 µM] (inactive)
O=[N+]([O-])c1ccc(/C=N\O)o1 | 0.18% [at 35.3 µM] (inactive)
CC(C(O)c1ccc(O)cc1)N1CCC(Cc2ccccc2)CC1 (stereo not given) | -0.532% [at 35.3 µM] (inactive)
O=C(CO)[C@@H](O)[C@H](O)[C@@H](O)CO | 27.7% [at 35.3 µM] (inactive)
CCCC(C(=O)OCCN(CC)CC)(c1ccccc1)c1ccccc1 | -0.271% [at 35.3 µM] (inactive)
CCCCCCCC/C=C\CCCCCCCCCCCC(=O)O | -0.326% (inactive)
CC1=C2[C@@H]([C@H](C)CC[C@H]2/C=C(\C)C(=O)O)[C@H](O)C1 | -0.429% (inactive)
CCOC(=O)Oc1ccc(CCNC(=O)[C@H](CCSC)NC(C)=O)cc1OC(=O)OCC | -0.453% [at 35.3 µM] (inactive)
CCCCOc1cc(C(=O)OCCN(CC)CC)ccc1N | -0.144% [at 35.3 µM] (inactive)
CC1=C(C)C(=O)C(CCCCC#CCCCC#CCO)=C(C)C1=O | -0.0241% [at 35.3 µM] (inactive)
C#CC(O)CCCCC (stereo not given) | -0.396% (inactive)
CCCCCCn1c(=O)c2c(ncn2C)n(C)c1=O | 0.0055% [at 35.3 µM] (inactive)
CN1CCN(C2Cc3ccccc3Sc3ccc(Cl)cc32)CC1 (stereo not given) | 1.34% [at 35.3 µM] (inactive)

SMILES | activation
NC(=O)Nc1ccc(Cl)c(Cl)c1 | -0.531% (inactive)
CC(=O)O[C@@H]1CC2CCC1(C)C2(C)C (stereo not given in full) | 0.193% (inactive)
C1=CCC(c2ccccc2)CC1 (stereo not given) | 0.0613% (inactive)
CC(C)=CCCC(C)C=O (stereo not given) | -13.6% (inactive)
O=C(CCOCCOCCOCCOCCC(=O)Nc1c(I)cc(I)c(C(=O)O)c1I)Nc1c(I)cc(I)c(C(=O)O)c1I | 0.425% [at 35.3 µM] (inactive)
C=CC(C)(CCC=C(C)C)OC(=O)C(C)C (stereo not given) | -0.471% (inactive)
O=C1CCCCCCCCCCC(=O)OCCO1 | 1.46% (inactive)
CC1=CCC(=C(C)C)CC1 | -0.0449% (inactive)
O=C(Nc1cccc2c(=O)cc(-c3nn[nH]n3)oc12)c1ccc(OCCCCc2ccccc2)cc1 | 3.94% [at 35.3 µM] (inactive)
CCCCc1ccc2c(n1)[C@@H](c1ccc(OC)cc1C[C@H](C)C(=O)O)[C@H](C(=O)O)[C@H]2c1ccc2c(c1)OCO2 | 0.105% (inactive)
Cc1c(Cn2ccnc2)c2ccccc2n1CCC(=O)O | 0.0995% [at 35.3 µM] (inactive)
CC(C)OC(=O)c1cc2c(OCC(O)CNC(C)(C)C)cccc2[nH]1 (stereo not given) | 0.0166% [at 35.3 µM] (inactive)
O=Cc1c(Cl)cccc1Cl | 0.918% (inactive)
COc1cc2c(cc1OC)CN(C(=O)[C@H](C)N[C@@H](CCc1ccccc1)C(=O)O)[C@H](C(=O)O)C2 | 0.322% [at 35.3 µM] (inactive)
COc1ccc(-n2nc(C(F)F)cc2-c2ccc(S(C)=O)cc2)cc1 (stereo not given) | 0.234% (inactive)
C=CC1CC2C=CC1C2 (stereo not given) | 0.569% (inactive)
CC(C)(C)OC(=O)c1ccccc1C(=O)O | -0.0402% (inactive)
CCOc1cc([N+](=O)[O-])c(OCC)cc1N1CCOCC1 | -0.239% (inactive)
CCOC(=O)CC(C)O (stereo not given) | 0.314% (inactive)
Cc1cccc(CN2CCN(C(c3ccccc3)c3ccc(Cl)cc3)CC2)c1 (stereo not given) | -0.0633% [at 35.3 µM] (inactive)
